Source: PubChem BioAssay (Tox21)
Results filed as inconclusive are left out. Calls of active or inactive are those of the source. Unless noted, the call rests on the fitted dose curve; in most records, active means well fitted curve in the direction sought with a large enough effect in the repeat runs; inconclusive means weak or mixed curves; inactive means no such curve, though single readings can be large; an effect the other way counts as inactive or inconclusive.

Key:
[1] = qHTS assay to identify small molecule agonists of the hypoxia (HIF-1) signaling pathway - cell viability counter screen (AID 1224844; calls by dose curve; further: nearly all actives have a fitted effect of over 50% in size)
Outline: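 CellTiter-Glo luminescence read-out, 30 min RT, taken in the same wells as the beta-lactamase HRE reporter assay; HRE-bla ME-180 cells, 0.5% dialyzed FBS, 17 hr compound treatment at 37C, 5% CO2.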

[2] = qHTS assay to identify small molecule agonists of H2AX (AID 1224845; active means well fitted activation curve with a large enough effect in the signal ratio in the repeat runs, not every such curve was filed as active; the % refers to the signal ratio; further: potency means the concentration at half of the fitted maximal effect)
Outline: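 Phospho-H2AX Ser139 measured by HTRF (ex 320 nm; em 665 and 620 nm) after 24 hr antibody incubation. Compounds, 15 concentrations, 0.76% DMSO, were applied to CHO-K1 cells for 3hr at 37C before lysis.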

[3] = qHTS assay to identify small molecule agonists of the hypoxia (HIF-1) signaling pathway (AID 1224846; active means well fitted activation curve with a large enough effect in the signal ratio in the repeat runs, not every such curve was filed as active; the % refers to the signal ratio)
Outline: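 Beta-lactamase FRET read-out (CCF4-AM substrate) from ME-180 cells carrying an HRE-driven bla reporter, after 17 hrs compound exposure at 37C/5% CO2. Cells were seeded at 2,000 per well in 0.5% dialyzed FBS medium and preincubated 5 hrs.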

[4] = qHTS assay to identify small molecule agonists of H2AX - cell viability counter screen (AID 1224847; calls by dose curve;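 further: wild-type CHO-K1 cells; top concentration of the series differs between compounds; nearly all actives have a fitted effect of over 30% in size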)
Outline: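 CHO-K1 cells plated overnight at 37C, then exposed 3 h at 37C to compounds at 15 concentrations (0.76% DMSO final). Viability by CellTiter-Glo luminescence after 30 min at room temperature.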

[5] = qHTS RealTime-Glo MT Cell Viability Assay in HepG2 cells - 24 hour (AID 1224867); further: nearly all actives have a fitted effect of over 50% in size
Outline: (§1)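 Viability was tracked continuously by NanoLuc luminescence from prosubstrate reduced by living HepG2 cells, at successive time points over 40 h of compound exposure. Cells with reagent were preincubated 5 h at 37 °C before compound addition.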

[6] = qHTS RealTime-Glo MT Cell Viability Assay in HEK293 cells - 32 hour (AID 1224868); further: top concentration of the series differs between compounds; nearly all actives have a fitted effect of over 50% in size
Outline: (§2)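 Viability tracked continuously by luminescence as live cells reduce a prosubstrate for NanoLuc; HEK293 cells preincubated 5 h, compound-treated at 37 C, and read at 0, 8, 16, 24, 32 and 40 h.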

[7] = A CellTox Green Cytotoxicity Assay to monitor cytotoxicity in HEK293 cells - 0 hour (AID 1224869); further: nearly all actives have a fitted effect of over 50% in size
Outline: (§3)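 Read-out: fluorescence of a cell-impermeant cyanine dye staining DNA of dead cells, proportional to cytotoxicity. HEK293, 600 cells/well with reagent, compound (23 nL DMSO) added after 5 h; reads at 0, 8, 16, 24, 32, 40 h.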

[8] = qHTS RealTime-Glo MT Cell Viability Assay in HepG2 cells - 40 hour (AID 1224870); further: nearly all actives have a fitted effect of over 50% in size
Outline: (§4)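 Real-time viability: cells seeded at 600 per well together with NanoLuc and cell-permeant prosubstrate, compounds added after 5 h incubation. Luminescence tracked at 0, 8, 16, 24, 32 and 40 h of exposure.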

[9] = A CellTox Green Cytotoxicity Assay to monitor cytotoxicity in HEK293 cells - 40 hour (AID 1224871); further: nearly all actives have a fitted effect of over 45% in size
Outline: as §3

[10] = qHTS RealTime-Glo MT Cell Viability Assay in HepG2 cells - 8 hour (AID 1224873); further: nearly all actives have a fitted effect of over 55% in size
Outline: as §4

[11] = qHTS RealTime-Glo MT Cell Viability Assay in HEK293 cells - 40 hour (AID 1224874); settings: RealTime-Glo luminescence; max response: active compounds read low; further: nearly all actives have a fitted effect of over 50% in size
Outline: (§5)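 Luminescence readout at each listed time point; HEK293, 600 cells/well, RealTime-Glo MT reagent added with cells; compounds pinned (23 nL in DMSO) after 5 h at 37 C; continuous culture at 37 C.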

[12] = A CellTox Green Cytotoxicity Assay to monitor cytotoxicity in HEK293 cells - 24 hour (AID 1224875); further: series mostly up to about 77 µM; nearly all actives have a fitted effect of over 45% in size
Outline: as §3

[13] = A CellTox Green Cytotoxicity Assay to monitor cytotoxicity in HepG2 cells - 16 hour (AID 1224876); further: nearly all actives have a fitted effect of over 45% in size
Outline: (§6)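 HepG2, 600 cells/well premixed w/ CellTox Green; 5 h settle, 37 C/5% CO2; pintool cpd add (DMSO); 37 C, 40 h; fluorescence read at 0, 8, 16, 24, 32, 40 h.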

[14] = qHTS RealTime-Glo MT Cell Viability Assay in HepG2 cells - 32 hour (AID 1224877); further: nearly all actives have a fitted effect of over 55% in size
Outline: as §1

[15] = A CellTox Green Cytotoxicity Assay to monitor cytotoxicity in HepG2 cells - 24 hour (AID 1224878); further: nearly all actives have a fitted effect of over 45% in size
Outline: as §6

[16] = A CellTox Green Cytotoxicity Assay to monitor cytotoxicity in HepG2 cells - 40 hour (AID 1224879); further: nearly all actives have a fitted effect of over 40% in size
Outline: as §6

[17] = qHTS RealTime-Glo MT Cell Viability Assay in HEK293 cells - 0 hour (AID 1224880)
Outline: as §5

[18] = qHTS RealTime-Glo MT Cell Viability Assay in HEK293 cells - 16 hour (AID 1224872)
Outline: as §2

[19] = qHTS assay to identify small molecule antagonists of the estrogen related receptor (ERR) signaling pathway from Tox21 library (AID 1224848); further: nearly all actives have a fitted effect of over 50% in size
Outline: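 Luciferase luminescence (ONE-Glo, 30 min room temperature) was the read-out. Cells of the NTP-supplied ERR line, 2,000 per well, were given 6 h at 37 C before compound addition in DMSO and 18 h exposure at 37 C.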
On the % scale 0 is the no-effect control and ±100 the full control effect.

CC1(C)[C@@H]2CC[C@@]1(C)[C@H](O)C2
inactive: Potency [1] | Potency [2] | outcome [3] | outcome [4] | outcome [5] | Potency [6] | outcome [7] | Potency [8] | Potency [9] | outcome [10] | max response [11] 2.75% | outcome [12] | outcome [13] | Potency [14] | outcome [15] | Potency [16] | Potency [17]

CNC(=O)Nc1ccc(Cl)c(Cl)c1
inactive: Potency [1] | Potency [2] | outcome [3] | outcome [4] | outcome [5] | Potency [6] | outcome [7] | Potency [8] | Potency [9] | Potency [18] | outcome [10] | max response [11] -26.8% | outcome [12] | outcome [13] | Potency [14] | outcome [15] | Potency [16] | Potency [17]

CC(C)=CCC/C(C)=C/C#N
inactive: Potency [1] | Potency [2] | outcome [3] | outcome [4] | outcome [5] | Potency [6] | Potency [8] | Potency [9] | Potency [18] | outcome [10] | max response [11] 2.39% | outcome [12] | outcome [13] | Potency [14] | outcome [15] | Potency [16] | Potency [17]

CCOC(=O)C(=O)CCCCCCl
inactive: Potency [1] | Potency [2] | outcome [3] | outcome [4] | outcome [5] | outcome [7] | Potency [8] | Potency [9] | Potency [18] | outcome [10] | max response [11] 4.01% | outcome [12] | outcome [13] | Potency [14] | outcome [15] | Potency [16] | Potency [17]

CO[Si](C)(OC)c1ccccc1
inactive: Potency [1] | Potency [2] | outcome [3] | Potency [19] | outcome [5] | Potency [6] | outcome [7] | Potency [8] | Potency [9] | Potency [18] | outcome [10] | max response [11] -2.44% | outcome [12] | outcome [13] | Potency [14] | outcome [15] | Potency [16] | Potency [17]

COC(=O)Nc1ccc(Cl)c(Cl)c1
inactive: Potency [1] | Potency [2] | outcome [3] | outcome [4] | outcome [5] | outcome [7] | Potency [8] | Potency [9] | outcome [10] | max response [11] -27.2% | outcome [12] | outcome [13] | Potency [14] | outcome [15] | Potency [16] | Potency [17]

Cc1nc2ccc(CN(C)c3ccc(C(=O)N[C@@H](CCC(=O)O)C(=O)O)s3)cc2c(=O)[nH]1
inactive: Potency [1] | outcome [3] | outcome [4] | outcome [5] | outcome [7] | Potency [8] | Potency [9] | Potency [18] | outcome [10] | outcome [12] | outcome [13] | Potency [14] | outcome [15] | Potency [17]
active: Potency [2] 619 nM
